Experimental data from PubChem BioAssay (NCI).
About 83,000 compounds went through this panel and 20% of them were active in at least one assay; those are over-represented in the sample as a whole.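 Compound tested at a single concentration for 48 hours in 96-well plates; a percent growth value below 10 was scored as active.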 Calls of active or inactive are those of the source.

How the values were obtained:
Assay in all cases: NCI-60 one-dose screen, 48 h (100 = growth as untreated, 0 = no growth, -100 = all killed)
Conditions in all cases: 10 µM unless noted
[1] = tested on: DU-145 prostate
[2] = tested on: K-562 leukemia
[3] = tested on: MALME-3M melanoma
[4] = tested on: MDA-MB-231 breast
[5] = tested on: RXF 393 renal
[6] = tested on: SF-268 CNS
[7] = tested on: SF-295 CNS
[8] = tested on: SF-539 CNS
[9] = tested on: UACC-257 melanoma
[10] = tested on: M14 melanoma
[11] = tested on: HCT-15 colon
[12] = tested on: HT29 colon
[13] = tested on: SNB-19 CNS
[14] = tested on: U251 CNS
[15] = tested on: PC-3 prostate
[16] = tested on: SK-MEL-5 melanoma
[17] = tested on: UACC-62 melanoma
[18] = tested on: LOX IMVI melanoma
[19] = tested on: SK-MEL-28 melanoma

Measured: growth

COc1cc(NCCCCCN=C(N)NC(N)=NC(C)C)c2ncccc2c1
active: [3] -19.2% | [9] -8.06% | [16] 5.87% | [18] 9.91%
inactive: [1] 104% | [2] 26.1% | [4] 22% | [5] 131% | [6] 29% | [7] 98.3% | [8] 44.9% | [10] 67.7% | [11] 110% | [12] 54.2% | [13] 33.2% | [14] 20.5% | [15] 32.8% | [17] 36.8% | [19] 60.1%

O=C(O)c1cn(C2CC2)c2cc(N3CCN(Cc4nc5c(cnn5-c5ccc([N+](=O)[O-])cc5)c(=O)[nH]4)CC3)c(F)cc2c1=O
inactive: [1] 110% | [2] 92.6% | [3] 98.1% | [4] 92.4% | [5] 107% | [6] 96.4% | [7] 105% | [8] 97.8% | [9] 106% | [10] 102% | [11] 102% | [12] 102% | [13] 106% | [14] 106% | [15] 93.9% | [16] 99% | [18] 101% | [19] 106%

CC[C@H](Nc1ncnc(N)c1C(N)=O)c1nc2cccc(NCc3ccc(C(=O)NO)cc3)c2c(=O)n1-c1ccccc1
inactive: [1] 97.6% | [2] 55.6% | [3] 67.2% | [4] 83.8% | [5] 55.2% | [6] 90.1% | [7] 93.2% | [8] 75.1% | [9] 63.4% | [10] 95.9% | [11] 105% | [12] 88.7% | [13] 68.2% | [14] 52.9% | [15] 92.1% | [16] 87.9% | [17] 63.3% | [18] 103% | [19] 69.2%

O=C1O[C@H]([C@H](O)CO)C(O)=C1O
inactive: [1] 100% | [2] 107% | [3] 119% | [4] 97.1% | [5] 100% | [6] 117% | [7] 110% | [8] 108% | [9] 103% | [10] 106% | [11] 103% | [12] 105% | [13] 95.8% | [15] 96% | [16] 104% | [17] 98.1% | [18] 94.8% | [19] 117%

COc1ccc(-c2cc(-c3ccc(N(C)C)cc3)nc(NC(=O)c3ccncc3)n2)cc1
inactive: [1] 102% | [2] 95% | [3] 119% | [4] 111% | [5] 87.3% | [6] 98.1% | [7] 105% | [8] 96.8% | [9] 108% | [10] 104% | [11] 90.4% | [12] 106% | [13] 90.2% | [15] 83.5% | [16] 89.2% | [17] 101% | [18] 91.7% | [19] 108%

Cc1nc2sc(C(=O)Nc3cccc4c3OCCO4)c(N)c2cc1C(C)O (stereo unspecified)
active: [5] -5.15% | [8] 4.07% | [12] 3.68%
inactive: [1] 47.7% | [2] 13.3% | [3] 47.1% | [4] 39.9% | [6] 49.9% | [7] 10.9% | [9] 55.7% | [10] 37.5% | [11] 21.4% | [13] 34.3% | [14] 28.7% | [16] 29.7% | [18] 33% | [19] 66.6%

O=[N+]([O-])c1cccc(-c2nc3sccn3c2-c2ccnc(NCCCNS(=O)(=O)c3ccc(Br)cc3)n2)c1
active: [16] -15.6%
inactive: [1] 58.9% | [2] 31.7% | [3] 59.9% | [4] 67.3% | [5] 81.3% | [6] 56.6% | [7] 48.2% | [8] 90.3% | [9] 61.1% | [10] 45.8% | [11] 34.1% | [12] 57.1% | [13] 87.4% | [14] 83.8% | [15] 24.5% | [18] 38.4% | [19] 76.9%

COc1cc(/C=C2\CN(C(=O)CCN3CCC(=NO)CC3)C/C(=C\c3cc(OC)c(OC)c(OC)c3)C2=O)cc(OC)c1OC
active: [1] -94% | [2] 6.55% | [3] -50.4% | [4] -73.5% | [5] -85.1% | [6] -73% | [7] -75.4% | [8] -60.5% | [9] -16.9% | [10] -46.6% | [11] -54.7% | [12] -70% | [13] -90.1% | [14] -68.6% | [15] -54.3% | [16] -61.2% | [17] -70.7% | [18] -85.2% | [19] -76.7%
